Source: PubChem BioAssay AID504725 (Broad Institute, 2011)
Measured potencies and affinities stand elsewhere. Active and inactive are the calls of the source. How the calls were made is not given here.

Target: KSHV LANA C-terminal domain (residues 932-1162) binding to LBS DNA (UniProt O40947)
Assay: KSHV LANA DNA-binding disruption – biochemical, fluorescence polarization, cherry-picked samples, dose response (AID 504725)

Structure (SMILES)	outcome
Cc1nnc2sc(-c3csc4c3CCCC4)nn12	inactive
CN1CCc2c(sc(NC(=O)c3ccc4ccccc4c3)c2C(N)=O)C1	inactive
CCOC(=O)c1cnc(SC)nc1Sc1ccc(Cl)cc1Cl	inactive
Cc1cccc(COc2ccc(/C=N/NC(=O)c3nnn(-c4nonc4N)c3COc3ccc(F)cc3)cc2)c1	inactive
COc1ccc(OC)c(NC(=O)c2nnn(Cc3ccc(Br)cc3F)c2N)c1	inactive
COc1ccc(CCNC(=O)CNC(=O)Cn2ccc3ccccc3c2=O)cc1OC	inactive
COc1ccc2[nH]c3c(C)c4cc[n+](C)cc4c(C)c3c2c1	inactive
CCOC(=O)C1=C(O)/C(=C/c2cc(C)n(-c3ccccc3)c2C)N=C1C	inactive
CCOC(=O)c1sc(NC(=O)CSC(=S)N2CCN(C)CC2)nc1C	inactive
CCC(=O)Nc1cccc(C(=O)/C=C/c2ccccc2)c1	inactive
COc1ccc(-c2nc(C(=O)O)cs2)cc1OC	inactive
CS(=O)(=O)c1cccc(C(=O)Oc2ccccc2)c1	inactive
Cc1cc(S(=O)(=O)NC2CCN(Cc3ccccc3)CC2)c(C)cc1Cl	inactive
Cc1cc(Cl)ccc1N1C(=O)CC(NNC(=O)c2cccnc2)C1=O (stereo not given)	inactive
Cn1c(=O)oc2cc(S(=O)(=O)CCC(=O)N3CCN(c4ccccc4F)CC3)ccc21	inactive
CCN(Cc1ccccc1)S(=O)(=O)c1cc2[nH]c(=O)c(=O)[nH]c2cc1C	inactive
C=CCn1c(C)cc(-c2csc(NC(=O)CCc3nc4ccccc4c(=O)[nH]3)n2)c1C	inactive
COc1cc(C(=S)N2CCN(c3cccc(Cl)c3)CC2)ccc1O	inactive
COC(=O)c1cccc(COC(=O)c2ccccc2NC(=O)c2ccco2)c1	inactive
Cc1cc(C(F)(F)F)c2c(N)c(C(=O)Nc3cc(C)on3)sc2n1	inactive
Cc1c(C)n(Cc2ccccc2)c2ncnc(Cl)c12	inactive
Nc1cc(N)nc(SCC(=O)N2CCCCC2)n1	inactive
O=C1c2ccccc2C(=O)C1c1ccccn1	inactive
COCCN(C(=O)CN1CCCc2ccccc21)c1c(N)n(Cc2ccccc2)c(=O)[nH]c1=O	inactive
CCCc1nc(NCc2ccccn2)c2nnn(Cc3ccccc3F)c2n1	inactive

Structure (SMILES)	outcome
NC1=NC[C@@H](Cc2ccc(O)cc2)N1CCc1cc(C(F)(F)F)cc(C(F)(F)F)c1	inactive
CC(=O)NC(C(=O)c1ccccc1)C(=O)c1ccccc1	inactive
C=CCNC(=S)N1CCN(S(=O)(=O)c2ccc(C)cc2)CC1	inactive
COc1ccc(Br)cc1CNC(=O)CCCc1cn(C)c2ccccc12	inactive
O=C1c2ccccc2C(Nc2ccc3c(c2)OCCO3)N1Cc1ccc2c(c1)OCO2 (stereo not given)	inactive
O=C(O)c1cccc(-n2cccc2/C=C/[N+](=O)[O-])c1	inactive
Nc1ccc(C(=O)Nc2ccc3c(O)cc(S(=O)(=O)O)cc3c2)cc1	inactive
Cc1ccc(NC(=S)N/C(=N/S(=O)(=O)c2ccccc2)c2ccccc2)cc1	inactive
O=c1[nH]nc(CSCc2ccccc2Cl)[nH]1	inactive
CC(C)c1ccc(CNc2ccc([N+](=O)[O-])cn2)cc1	inactive
COc1ccc(OCC(=O)N2CCN(c3cccc(C(F)(F)F)c3)CC2)cc1	inactive
CCC(Sc1ncccc1C(=O)O)C(=O)N1CCCC1 (stereo not given)	inactive
CCCn1c(SCC(=O)NCc2cccs2)nc2c1c(=O)n(C)c(=O)n2C	inactive
Nc1nc(-c2ccc(C(=O)O)cc2)cs1	inactive
O=C1/C(=C/c2ccco2)SC(=S)N1c1cccnc1	inactive
CCOC(=O)c1c(C)nc2cc(C)ccn12	inactive
Cc1ccc(C(=O)c2coc3ccc(O)c(Cl)c23)cc1	inactive
CC1CC(C)CN(C(=O)c2ccc3ncsc3c2)C1 (stereo not given)	inactive
COc1ccccc1N1CCN(S(=O)(=O)c2c(C)[nH]c(C)c2C(=O)N2CCCC2)CC1	inactive
O=C(CCN1C(=O)/C(=C/c2ccco2)SC1=S)Nc1ccc(C(=O)O)c(O)c1	inactive
CCN(Cc1ccccc1)C(=O)c1cccc(S(=O)(=O)N2CCN(Cc3ccccc3)CC2)c1	inactive
O=C1CCCC2=C1C(c1ccc(O)c(O)c1)Nc1ccc3ncccc3c12 (stereo not given)	inactive
O=C(CSc1cccc2cccnc12)N/N=C/c1ccc(O)cc1	inactive
Cc1cccc(Nc2nc(N)c([N+](=O)[O-])c(NCc3ccccc3)n2)c1	inactive
COc1cc(OC)cc(-c2c(-c3ccsc3)c3cc(Br)ccc3n2C)c1	inactive
